Shown are actives, neighbours in structure and some others; about 10% of the full set was active somewhere.
VDR inhibitor = inhibitors of human vitamin D receptor; P11473; VDR-SRC2-3 peptide fluorescence polarization, 2 h; Potency, µM, without a hit: max response, negative = inhibition, hits mostly inhibitors; actives 0.93% (n = 400,000); AID 504847; note: potency is the fitted concentration of half-maximal effect
Target sequence (P11473 whole entry, looked up): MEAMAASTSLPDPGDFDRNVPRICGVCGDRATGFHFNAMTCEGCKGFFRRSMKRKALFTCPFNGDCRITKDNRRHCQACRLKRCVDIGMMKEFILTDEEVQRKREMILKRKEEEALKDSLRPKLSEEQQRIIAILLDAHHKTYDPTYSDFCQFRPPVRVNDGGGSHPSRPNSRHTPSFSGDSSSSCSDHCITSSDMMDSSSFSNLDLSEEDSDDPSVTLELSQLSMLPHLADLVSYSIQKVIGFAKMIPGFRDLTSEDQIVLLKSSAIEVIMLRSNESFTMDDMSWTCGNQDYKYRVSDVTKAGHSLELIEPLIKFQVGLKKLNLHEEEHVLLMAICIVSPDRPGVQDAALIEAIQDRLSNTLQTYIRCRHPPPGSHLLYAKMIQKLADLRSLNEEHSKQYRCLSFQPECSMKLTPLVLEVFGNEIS
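After 23 nl compound addition and a short centrifugation, plates sat for 2 hours at ambient temperature; polarization of fluorescence then indicated loss of VDR binding to peptide SRC2-3.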
PLK1 PBD block = blocks phosphopeptide binding to human PLK1 polo-box domain; Potency, µM, inactives show max response, negative = inhibition, hits mostly inhibitors; P53350; AID 720504; Plk1 PBD binding of FITC phosphopeptide, fluorescence polarization; actives 2.8% (n = 360,000); note: potency is the fitted concentration of half-maximal effect; series mostly up to about 57 µM; nearly all actives have a fitted effect of over 65% in size
G9a block = G9a (human) methyltransferase inhibition; Q96KQ7; G9a H3K9 monomethylation, AlphaScreen, 2 h; Potency, µM (series often up to 102 µM), for inactives: top-dose activity, negative = inhibition, actives largely listed as inhibitors; actives 8.8% (n = 350,000); AID 504332; note: potency is the fitted concentration of half-maximal effect; nearly all actives have a fitted effect of over 75% in size
Target sequence (Q96KQ7 913-1193 limits assumed): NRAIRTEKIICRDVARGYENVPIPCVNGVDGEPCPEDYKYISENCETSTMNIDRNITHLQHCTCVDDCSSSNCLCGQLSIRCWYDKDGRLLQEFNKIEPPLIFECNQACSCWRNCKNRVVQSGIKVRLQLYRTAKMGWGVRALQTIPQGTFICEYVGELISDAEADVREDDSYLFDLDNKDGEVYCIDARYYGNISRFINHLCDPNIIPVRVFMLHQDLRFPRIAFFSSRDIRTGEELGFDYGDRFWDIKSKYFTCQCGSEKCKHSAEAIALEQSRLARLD
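Readings reflect AlphaScreen signal from monomethyl-H3K9 antibody detection. HMT at 20 nM; substrate b-H3K9 500 nM; cofactor SAM 20 uM; 2 h RT reaction; compounds tested as titrations in qHTS with 15 min preincubation.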
Sfp PPTase inh = blocks B. subtilis Sfp PPTase activity | AID 1490 | actives 3.5% (n = 310,000) | Potency, µM, without a hit: largest response in the series, negative = inhibition, most hits filed as inhibitors | Biochemical Sfp PPTase activity, qHTS | Q9F4F7;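 note: the enzyme is Sfp with the accession as filed and its product quenches rhodamine fluorescence; potency is the fitted concentration of half-maximal effect; 0% = enzyme reaction without inhibitor and -100% = no enzyme wells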
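Sfp 15 nM + cpd, 15 min RT; start w/ rhodamine-CoA 5 uM, BHQ-2-YbbR 12.5 uM (final); 50 mM Hepes pH 7.6, 10 mM MgCl2, 0.01% NP-40, 0.01% BSA; read 525/598 nm at 0 and 30 min.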
MmCpn inh = M. maripaludis TRiC chaperonin inhibition | actives 0.031% (n = 330,000) | purified Mm-Cpn ATPase, ADP Transcreener TR-FRET | Potency, µM (highest dose often 76.9 µM), for inactives: at the top dose activity, negative = inhibition, most hits filed as inhibitors; note: potency is the fitted concentration of half-maximal effect; nearly all actives have a fitted effect of over 80% in size
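Purified archaeal chaperonin (25 nM final) was preincubated with compound for 10 min at 37°C, then ATP (10 uM final) was added for 30 min at 37°C in Tris pH 7.4/KCl/MgCl2/DTT buffer. ADP was quantified by HTRF Transcreener TR-FRET.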
CCT modulator = changes cytosolic chaperonin activity | AID 651819 | purified chaperonin ATPase assay, HTRF ADP detection, 30 min | actives 0.3% (n = 360,000) | activity change, % (test concentration not listed), hits read low; in the data active = activity change below about -30%
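TRiC at 40 or 20 nM final (batch-dependent) in 30 mM Tris pH 7.4, 100 mM KCl, 5 mM MgCl2, 1 mM DTT, with compound at single 76 uM and 10 uM ATP, 30 min at 37 deg C. ADP detected by HTRF Transcreener, 665/615 ratio.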
TbPYK inh = Trypanosoma brucei pyruvate kinase inhibition, cherry-pick confirmation; shares compounds with PLK1 PBD block; recombinant TbPYK, Kinase-Glo ATP luminescence; Potency, µM (highest dose often 76.9 µM), for inactives: at the highest dose activity change, negative = inhibition, actives largely listed as inhibitors; actives 67% (n = 890); AID 720569; note: potency is the fitted concentration of half-maximal effect; nearly all actives have a fitted effect of over 70% in size
TbPYK ADP-Glo = orthogonal confirmation of Trypanosoma brucei pyruvate kinase inhibitors; shares compounds with PLK1 PBD block; actives 62% (n = 890); Potency, µM (doses to about 76.9 µM), for the others: at the top dose activity change, negative = inhibition, usual class: inhibitors; recombinant TbPYK, ADP-Glo luminescence, 60 min; AID 720584; note: potency is the fitted concentration of half-maximal effect; nearly all actives have a fitted effect of over 75% in size
* hit, by the source's call; [ ] = remark or other dose. Unless noted, calls come from the whole dose curve; as a rule, active = well fitted curve in the direction sought with a large enough effect; inconclusive = small, poorly fitted or top-dose-only effect, or another doubt; inactive = no such curve, though single readings can be large; an effect the other way counts as inactive or inconclusive. Unless noted, % is set by controls: 0 for no effect and ±100 for the full control effect.

Screening Clc1ccc2nc(-c3ccco3)c(Cc3ccccc3)n2c1 returned PLK1 PBD block inconclusive, CCT modulator 1, TbPYK inh inconclusive and TbPYK ADP-Glo 35µM*.
`O=[N+]([O-])c1cnc(Sc2ccncn2)c([N+](=O)[O-])c1` gave PLK1 PBD block 1.2µM*, CCT modulator -2, TbPYK inh -90% and TbPYK ADP-Glo inconclusive.
CCOC(=O)Cc1csc(NC(=O)c2cccc(OC)c2)n1 was read as VDR inhibitor 16%, PLK1 PBD block -8%, G9a block -8%[59 µM], Sfp PPTase inh 8%, MmCpn inh -28% and CCT modulator -2.
For O=[N+]([O-])c1cc(C(F)(F)F)ccc1N1CCCNCC1 the results were VDR inhibitor -9%, PLK1 PBD block 6%, Sfp PPTase inh -12%, MmCpn inh 1% and CCT modulator -3.
Screening CCC(=O)/C=C1/Sc2ccccc2N1CC returned VDR inhibitor inconclusive, PLK1 PBD block 27µM*, G9a block 8.9µM*, Sfp PPTase inh 28µM*, MmCpn inh -6%, CCT modulator 3, TbPYK inh inconclusive and TbPYK ADP-Glo 18µM*.
For CN(C)c1ccc(Cc2cc3c(O)ccc(O)c3cc(Cc3ccc(N(C)C)cc3)c2=O)cc1 the results were VDR inhibitor 45µM*, PLK1 PBD block 0.95µM*, CCT modulator -1, TbPYK inh 3.5µM* and TbPYK ADP-Glo 3.5µM*.
Screening Cc1ccc(-c2csc3ncn(-n4c(C)ccc4C)c(=O)c23)o1 returned VDR inhibitor inconclusive, PLK1 PBD block inconclusive, G9a block 10µM*, Sfp PPTase inh -11%, MmCpn inh 0%, CCT modulator 1, TbPYK inh -24% and TbPYK ADP-Glo inconclusive.
Screening Cc1cc2n(n1)CCC(=O)N2Cc1ccc(C(=O)Nc2cc(Cl)ccc2C)cc1 returned VDR inhibitor 4% and G9a block -7%[59 µM].
For O=C1C=C[C@@H](O)[C@@H]2[C@H]3C(=O)N(c4ccc(F)cc4F)C(=O)[C@@H]3CC[C@@H]12 the results were Sfp PPTase inh -3%.
COc1ccc(/C=C/C(=O)NC(=S)N2CCSCC2)cc1 was read as VDR inhibitor -14%, PLK1 PBD block -20%, G9a block inconclusive, Sfp PPTase inh 9%, MmCpn inh -5% and CCT modulator -1.
Cc1cccc2sc(N(CCCN(C)C)C(=O)CCc3ccccc3)nc12 was read as VDR inhibitor -10%, PLK1 PBD block 0%, G9a block inconclusive, Sfp PPTase inh inconclusive, MmCpn inh 4% and CCT modulator 4.
Screening c1ccc2c(OCCCCN3CCOCC3)cccc2c1 returned VDR inhibitor -12%, PLK1 PBD block inconclusive, Sfp PPTase inh -29%, MmCpn inh 0% and CCT modulator 1.
O=C1C=CC2=C3c4cc(O)c(O)cc4CC3(O)COC2=C1O (stereo not given) was read as VDR inhibitor inconclusive, PLK1 PBD block 27µM*, Sfp PPTase inh 14µM*, CCT modulator 0, TbPYK inh 7.1µM* and TbPYK ADP-Glo 4µM*.
Screening COC(=O)c1ccc(C2Nc3ccc(/C(C)=N/NC(=O)C(OC)c4ccccc4)cc3C3C=CCC32)cc1 (stereo not given) returned VDR inhibitor -28%, PLK1 PBD block -16%, G9a block 7.1µM*, Sfp PPTase inh inconclusive, MmCpn inh 1%, CCT modulator 1, TbPYK inh inconclusive and TbPYK ADP-Glo inconclusive.
Screening CCOC(=O)c1c(NC(=O)COc2ncnc3ccccc23)sc(C)c1C returned VDR inhibitor 20%, PLK1 PBD block -6%, G9a block 11%[59 µM], Sfp PPTase inh inconclusive, MmCpn inh 1% and CCT modulator 0.
`COc1ccc(CNC(=O)Cn2c(-c3ccccc3)cc(C(C)=O)c2C)cc1OC` gave VDR inhibitor 18% and G9a block -5%[59 µM].
Screening Oc1ccc(/C=N/Nc2nccnc2Cl)c(O)c1 returned VDR inhibitor -15%, PLK1 PBD block 1%, G9a block 38%, Sfp PPTase inh 14%, MmCpn inh 0%, CCT modulator 1, TbPYK inh inconclusive and TbPYK ADP-Glo 3%.
Screening C[N+](C)(C)CCO returned VDR inhibitor 5%, G9a block 22%[12.7 µM] and Sfp PPTase inh -10%.
Screening Clc1ccc(N=c2ssnc2Cl)cc1 returned VDR inhibitor 25µM*, PLK1 PBD block 1.9µM*, G9a block 1.6µM*, Sfp PPTase inh 4µM*, MmCpn inh 2%, CCT modulator -1, TbPYK inh 7.9µM* and TbPYK ADP-Glo 10µM*.
For COC(=O)C(CCSC)NC(=O)c1cc2c(n(-c3ccc(C)cc3)c1=O)CC(C)(C)CC2=O (stereo not given) the results were VDR inhibitor -5% and G9a block inconclusive.
CC(C)c1cc2c(c(O)c1O)[C@@]13CCCC(C)(C)C1CC2OC3=O (stereo not given in full) was read as VDR inhibitor inconclusive, PLK1 PBD block 6.7µM*, G9a block 0.89µM*, Sfp PPTase inh 4µM*, MmCpn inh -2%, CCT modulator 0, TbPYK inh 1.8µM* and TbPYK ADP-Glo 3.5µM*.
Screening CC1(C)OC(=O)C(=Cc2ccc(-c3ccc(Cl)c(C(=O)O)c3)o2)C(=O)O1 returned VDR inhibitor inconclusive, PLK1 PBD block 1.7µM*, G9a block 14µM*, Sfp PPTase inh 79µM*, MmCpn inh 0%, CCT modulator -1, TbPYK inh 7.1µM* and TbPYK ADP-Glo 18µM*.

Screens (PubChem BioAssay)
